# PubChem BioAssay (NCATS)
# Inconclusive results are not listed. A call without a number means that no potency is given here. Active and inactive are the calls of the source. Calls come from the whole dose curve; as a rule, active = well fitted curve in the direction sought with a large enough effect; inconclusive = small, poorly fitted or top-dose-only effect, or another doubt; inactive = no such curve, though single readings can be large; an effect the other way counts as inactive or inconclusive.
# How the values were obtained:
# [1] = qHTS of pediatric cancer cell lines to identify multiple opportunities for drug repurposing: Primary screen for BT-37 cells (AID 1347094)
# Summary of the method: (§1)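 Viability was measured as metabolically active cells after 48 hours of treatment, read by CellTiter-Glo luminescence. Compounds were tested at multiple final concentrations, giving concentration-response curves.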
# [2] = qHTS of pediatric cancer cell lines to identify multiple opportunities for drug repurposing: Primary screen for NB-EBc1 cells (AID 1347095)
# Summary of the method: as §1
# [3] = qHTS of pediatric cancer cell lines to identify multiple opportunities for drug repurposing: Primary screen for U-2 OS cells (AID 1347096); note: nearly all actives have a fitted effect of over 50% in size
# Summary of the method: (§2)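 Viability after 48 h compound treatment at 37C, 500-1,000 cells/well, read as ATP luminescence with CellTiter-Glo. Primary screens used 11-point (MIPE, 0.78 nM-46 µM) or 8-point (NPC, 0.59 nM-46 µM) final concentrations; follow-up screens used 11-point dilutions.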
# [4] = qHTS of pediatric cancer cell lines to identify multiple opportunities for drug repurposing: Primary screen for Saos-2 cells (AID 1347097); note: nearly all actives have a fitted effect of over 40% in size
# Summary of the method: as §1
# [5] = qHTS of pediatric cancer cell lines to identify multiple opportunities for drug repurposing: Primary screen for SK-N-SH cells (AID 1347098); note: nearly all actives have a fitted effect of over 65% in size
# Summary of the method: (§3)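 Cells (500-1,000/well) rested 5 h, then received compounds for 48 h; metabolically active cells were measured by CellTiter-Glo luminescence. Final concentrations spanned up to 46 µM (MIPE, 11-point) or 0.59 nM-46 µM (NPC, 8-point) in primary screens, 11-point in follow-ups.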
# [6] = qHTS of pediatric cancer cell lines to identify multiple opportunities for drug repurposing: Primary screen for NB1643 cells (AID 1347099); note: nearly all actives have a fitted effect of over 50% in size
# Summary of the method: as §1
# [7] = qHTS of pediatric cancer cell lines to identify multiple opportunities for drug repurposing: Primary screen for LAN-5 cells (AID 1347100)
# Summary of the method: as §2
# [8] = qHTS of pediatric cancer cell lines to identify multiple opportunities for drug repurposing: Primary screen for BT-12 cells (AID 1347101); note: nearly all actives have a fitted effect of over 25% in size
# Summary of the method: as §3
# [9] = qHTS of pediatric cancer cell lines to identify multiple opportunities for drug repurposing: Primary screen for Rh18 cells (AID 1347102); note: nearly all actives have a fitted effect of over 65% in size
# Summary of the method: as §2
# [10] = qHTS of pediatric cancer cell lines to identify multiple opportunities for drug repurposing: Primary screen for OHS-50 cells (AID 1347103); note: nearly all actives have a fitted effect of over 40% in size
# Summary of the method: as §3
# [11] = qHTS of pediatric cancer cell lines to identify multiple opportunities for drug repurposing: Primary screen for RD cells (AID 1347104); note: nearly all actives have a fitted effect of over 55% in size
# Summary of the method: as §1
# [12] = qHTS of pediatric cancer cell lines to identify multiple opportunities for drug repurposing: Primary screen for control Hh wild type fibroblast cells (AID 1347106); note: nearly all actives have a fitted effect of over 55% in size
# Summary of the method: as §2
# [13] = qHTS of pediatric cancer cell lines to identify multiple opportunities for drug repurposing: Primary screen for Rh30 cells (AID 1347107); note: nearly all actives have a fitted effect of over 75% in size
# Summary of the method: as §2
# [14] = qHTS of pediatric cancer cell lines to identify multiple opportunities for drug repurposing: Primary screen for Rh41 cells (AID 1347108); note: nearly all actives have a fitted effect of over 70% in size
# Summary of the method: as §1
# [15] = qHTS of pediatric cancer cell lines to identify multiple opportunities for drug repurposing: Primary screen for MG 63 (6-TG R) cells (AID 1347105); note: nearly all actives have a fitted effect of over 50% in size
# Summary of the method: as §1
# [16] = qHTS of pediatric cancer cell lines to identify multiple opportunities for drug repurposing: Confirmatory screen for NB1643 cells (AID 1347109); note: nearly all actives have a fitted effect of over 45% in size
# Summary of the method: as §2
# [17] = qHTS of pediatric cancer cell lines to identify multiple opportunities for drug repurposing: Confirmatory screen for SK-N-MC cells (AID 1347111);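 note: cells exposed to compound for 48 h before the readout; nearly all actives have a fitted effect of over 70% in size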
# Summary of the method: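 SK-N-MC cells at 500-1,000 cells/well in growth media were pre-incubated 5 h, then exposed to compounds at 11-point dilutions for 48 h at 37 degrees C, 5% CO2. Viability was read as CellTiter-Glo luminescence.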
# [18] = qHTS of pediatric cancer cell lines to identify multiple opportunities for drug repurposing: Confirmatory screen for LAN-5 cells (AID 1347113); note: nearly all actives have a fitted effect of over 65% in size
# Summary of the method: as §2
# [19] = qHTS of pediatric cancer cell lines to identify multiple opportunities for drug repurposing: Confirmatory screen for A673 cells (AID 1347110); note: nearly all actives have a fitted effect of over 65% in size
# Summary of the method: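 A673 cells at 500-1,000 cells/well were dosed 5 h after plating, in dilution series up to 46 uM final; primary runs used 8 or 11 points and confirmatory runs used 11 points. Viability was read by CellTiter-Glo luminescence after 48 h, against DMSO and 2.3 uM bortezomib controls.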
# [20] = qHTS of pediatric cancer cell lines to identify multiple opportunities for drug repurposing: Confirmatory screen for BT-12 cells (AID 1347112); note: nearly all actives have a fitted effect of over 55% in size
# Summary of the method: as §2
# Potency is the fitted concentration of half-maximal effect.
Compound,Potency [1],Potency [2],Potency [3],Potency [4],Potency [5],Potency [6],Potency [7],Potency [8],Potency [9],Potency [10],Potency [11],Potency [12],Potency [13],Potency [14],Potency [15],Potency [16],Potency [17],Potency [18],Potency [19],Potency [20]
Nc1ccn(C2CO[C@H](CO)O2)c(=O)n1 (some centres undefined),inactive,inactive,inactive,inactive,inactive,inactive,inactive,inactive,inactive,inactive,inactive,inactive,inactive,inactive,,,,,,
CCN(CC)Cc1ccc2cc(COC(=O)Nc3ccc(C(=O)NO)cc3)ccc2c1,1930 nM (active),833 nM (active),3720 nM (active),935 nM (active),1520 nM (active),1180 nM (active),526 nM (active),3060 nM (active),,863 nM (active),2350 nM (active),14800 nM (active),,935 nM (active),4690 nM (active),inactive,inactive,inactive,,
Nc1nc(=O)n([C@H]2CSC(CO)O2)cc1F (some centres undefined),inactive,inactive,inactive,inactive,inactive,inactive,inactive,inactive,inactive,inactive,inactive,inactive,inactive,inactive,inactive,,,,,
C[C@@H]1CC[C@@]2(OC1)OC1CC3C4CC=C5CC(O)CCC5(C)C4CCC3(C)C1[C@@H]2C (some centres undefined),inactive,inactive,inactive,inactive,inactive,inactive,inactive,inactive,,inactive,inactive,inactive,inactive,inactive,inactive,,,,,
O=c1c(O)c(-c2ccc(O)c(O)c2)oc2cc(O)ccc12,24300 nM (active),23500 nM (active),inactive,16600 nM (active),27100 nM (active),20900 nM (active),16600 nM (active),27300 nM (active),,21700 nM (active),,,,,inactive,,,,,
O=C(CCCCCCC(=O)Nc1cccnc1)NO,19300 nM (active),4180 nM (active),11800 nM (active),13200 nM (active),6070 nM (active),2960 nM (active),2640 nM (active),10900 nM (active),,4320 nM (active),16600 nM (active),,18700 nM (active),11800 nM (active),18700 nM (active),,,,,
O=C(O)C(=O)Nc1cccc(C2=NN=N[N]2)c1,inactive,inactive,inactive,inactive,inactive,inactive,inactive,inactive,inactive,inactive,inactive,inactive,inactive,inactive,inactive,,,,,
CC(=O)O[C@H]1C[C@@H]2CC[C@H]3[C@H]4C[C@H]([N+]5(C)CCCCC5)[C@@H](OC(C)=O)[C@@]4(C)CC[C@@H]3[C@@]2(C)C[C@H]1[N+]1(C)CCCCC1,inactive,inactive,inactive,inactive,inactive,inactive,inactive,inactive,inactive,inactive,inactive,inactive,inactive,inactive,inactive,,,,,
CN[C@H](CC(C)C)C(=O)N[C@H]1C(=O)N[C@@H](CC(N)=O)C(=O)N[C@@H]2C(=O)N[C@H]3C(=O)N[C@H](C(=O)N[C@H](C(=O)O)c4cc(O)cc(O)c4-c4cc3ccc4O)[C@H](O)c3ccc(c(Cl)c3)Oc3cc2cc(c3O[C@@H]2O[C@H](CO)[C@@H](O)[C@H](O)[C@@H]2O[C@H]2C[C@](C)(N)[C@H](O)[C@H](C)O2)Oc2ccc(cc2Cl)[C@H]1O,inactive,inactive,inactive,inactive,inactive,inactive,inactive,inactive,,inactive,inactive,inactive,inactive,inactive,inactive,,,,,
Cc1ccc([N+](=O)[O-])cc1S(=O)(=O)N(C)N=Cc1cnc2ccc(Br)cn12,38.5 nM (active),935 nM (active),118 nM (active),187 nM (active),10.8 nM (active),4.2 nM (active),8.3 nM (active),34.3 nM (active),148 nM (active),30.6 nM (active),74.3 nM (active),inactive,,66.2 nM (active),18700 nM (active),165 nM (active),1040 nM (active),522 nM (active),293 nM (active),827 nM (active)
OC[C@H]1OC(O)C[C@@H](O)[C@H]1O (some centres undefined),inactive,inactive,inactive,inactive,inactive,inactive,inactive,inactive,inactive,inactive,inactive,inactive,,inactive,inactive,,,,,
O=c1ccn([C@@H]2O[C@H](CO)[C@H](O)[C@@H]2F)c(=O)[nH]1,inactive,inactive,inactive,inactive,9610 nM (active),inactive,inactive,inactive,inactive,,,,,,inactive,,,,,
